In the OligoGym collection:
Note: reference of the scale not given here.

The sequences below were run against FAN1 (assay: pooled miR-30 sensor sort-seq; sequence = guide strand). Settings: shRNA.
Sequence TTGCTGATTGATAAGCTTCTAC has a sensor-assay potency score (higher = more potent) of -0.452. ATAACTTCTGACCAGTAGCTGA gave a sensor-assay potency score (higher = more potent) of -0.771. TTGACCAACAGGACTGTTGAAA gave a sensor-assay potency score (higher = more potent) of -0.462. TTTCACATCTTGCACAGCCATT was tested, and the sensor-assay potency score (higher = more potent) was -1.51. TTGGTCATCTTAATCCAGCTTA gave a sensor-assay potency score (higher = more potent) of 0.33. For TTCTTTGATACACTCTTGCTTT, the sensor-assay potency score (higher = more potent) was -0.307. Sequence TAACATGATCGCATTATCTGAG has a sensor-assay potency score (higher = more potent) of 0.286. In the case of TTTTTGAGAACTGTTCTCCAAA, the sensor-assay potency score (higher = more potent) is reported as -0.862. In the case of TAACTAGGAAACTCCATTCGGC, the sensor-assay potency score (higher = more potent) is reported as -0.0842. In the case of TTACATATAACTTCTGACCAGT, the sensor-assay potency score (higher = more potent) is reported as 0.259. TAAGCAACTGTCATCCTGCAGA showed a sensor-assay potency score (higher = more potent) of 0.0838.

Each sequence was assayed against FANCF in the same assay as above. Settings: shRNA.
With TAGACAGGAGACAGCGCTGGGT the sensor-assay potency score (higher = more potent) was -0.533. Work on TTGGGACTCAGTTCCAACCCAA yielded a sensor-assay potency score (higher = more potent) of -0.182. With TTCAAAATCTCCATCCTGCGCT the sensor-assay potency score (higher = more potent) was 0.034. In the case of TAGAACTTTATCTTTCAGAGGT, the sensor-assay potency score (higher = more potent) is reported as 0.316. In the case of TGGAAGTTCGCTAATCCCGGAA, the sensor-assay potency score (higher = more potent) is reported as -0.728. AAACCTATTGTGCAACTCCTCC showed a sensor-assay potency score (higher = more potent) of -0.726. In the case of ATAGCCATTGAAGCGCAGCATG, the sensor-assay potency score (higher = more potent) is reported as -1.41. For TTTCTGAAGGTCATAGTGCAAA, the sensor-assay potency score (higher = more potent) was -1.33. TTCATCAGAGAGTCCTCCTGGA gave a sensor-assay potency score (higher = more potent) of 0.554. With ATGTGCACCGCAGACCGCCGGC the sensor-assay potency score (higher = more potent) was -1.25. TTGGAGTGTCTCCTCATCGGCG was tested, and the sensor-assay potency score (higher = more potent) was -0.931. TCTCTTGGAGTGTCTCCTCATC showed a sensor-assay potency score (higher = more potent) of -1.11. With TGACAGAGGCTTTGAAACCTAT the sensor-assay potency score (higher = more potent) was -1.18. With AAGAGGTCTGTCCAGATGCTAA the sensor-assay potency score (higher = more potent) was -1.55. With TCTATAGCCATTGAAGCGCAGC the sensor-assay potency score (higher = more potent) was -1.1. With TTGGGTTCTCTCTATAGCCATT the sensor-assay potency score (higher = more potent) was -1.39. Work on TATCTTTCAGAGGTGGAGGGGC yielded a sensor-assay potency score (higher = more potent) of -0.0769. With ATAGACAGGAGACAGCGCTGGG the sensor-assay potency score (higher = more potent) was -0.33. Sequence TTTTGTAAACTATATATTCTAT has a sensor-assay potency score (higher = more potent) of -0.511. TACTTCAAAATCTCCATCCTGC was tested, and the sensor-assay potency score (higher = more potent) was 0.811. TTTGGGTTCTCTCTATAGCCAT gave a sensor-assay potency score (higher = more potent) of -1.05. TTAGAACTTTATCTTTCAGAGG gave a sensor-assay potency score (higher = more potent) of -1.12. TTATCTTTCAGAGGTGGAGGGG gave a sensor-assay potency score (higher = more potent) of -0.733. TTGAAACCTATTGTGCAACTCC gave a sensor-assay potency score (higher = more potent) of 0.168.

What follows are sequences tested against FANCG in the same assay as above. Settings: shRNA.
For TTGGGCACCCAGTTGAACCCAG, the sensor-assay potency score (higher = more potent) was -0.577. In the case of TTCTACCTCAATGAGAAACTGC, the sensor-assay potency score (higher = more potent) is reported as -0.153. TAAATTCACTAATTGCCACTTT was tested, and the sensor-assay potency score (higher = more potent) was 0.314. Work on TAGCAGCTCCAGACTCTCCAGC yielded a sensor-assay potency score (higher = more potent) of -0.96. With TTGCAGACTATGGAGGAGCCCT the sensor-assay potency score (higher = more potent) was -1.08.
